In the library only some 0.24% were active in any assay of this set; here they are far more common.
mcGAS lum: mouse cGAS inhibition by luminescence. inhibition, % at 12.5 µM. 0.15% of 160,000 active. recombinant cGAS, Kinase-Glo ATP depletion luminescence. Q8C6L5;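 further: 0% = negative control wells and 100% = reference inhibitor with no enzyme activity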
Target sequence (Q8C6L5 whole entry, looked up): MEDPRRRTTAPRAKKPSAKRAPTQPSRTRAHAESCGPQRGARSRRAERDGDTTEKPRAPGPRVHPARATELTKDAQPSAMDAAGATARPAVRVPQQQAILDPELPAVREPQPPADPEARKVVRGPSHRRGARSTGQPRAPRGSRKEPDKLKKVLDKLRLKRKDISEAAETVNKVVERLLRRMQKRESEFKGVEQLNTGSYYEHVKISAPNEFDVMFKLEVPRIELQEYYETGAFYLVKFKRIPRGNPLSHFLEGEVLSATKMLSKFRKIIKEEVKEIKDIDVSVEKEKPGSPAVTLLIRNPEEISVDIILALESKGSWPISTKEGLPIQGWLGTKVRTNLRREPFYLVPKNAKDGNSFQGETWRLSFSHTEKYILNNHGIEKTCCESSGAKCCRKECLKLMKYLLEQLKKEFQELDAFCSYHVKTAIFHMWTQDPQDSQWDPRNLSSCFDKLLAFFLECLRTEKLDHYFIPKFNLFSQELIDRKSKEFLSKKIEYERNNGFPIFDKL
hcGAS inh: inhibitors of human cGAS. Q8N884. recombinant h-cGAS, ATP depletion, Kinase-Glo luminescence. inhibition, % at 12.5 µM. 0.081% of 290,000 active. AID 1259398;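 further: 0% = vehicle reaction and 100% = reaction without DNA for no activity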
NPYLR7 agonist: activates Aedes aegypti NPYLR7 receptor; HEK293T NPYLR7/Galpha15, GCaMP6s calcium fluorescence; activation, % at 10 µM; 0.15% of 270,000 active; AID 1259423; in the data active means activation above about 40%;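 further: 0% = vehicle and 100% = reference agonist at the receptor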
* marks the source's active call; other numbers are inactive results; ! = repeats disagree. Unless noted, no stated cut-off is given here; in the data, active means inhibition above about 40%; inactive means the rest.

For O=C(CN1C(=O)c2ccccc2C1=O)Nc1cccc2ccccc12 the results were mcGAS lum -4, hcGAS inh -3 and NPYLR7 agonist 0.
`CCN(CC)Cc1c(O)cc(C)c2c1O/C(=C\c1cc3ccccc3o1)C2=O` gave mcGAS lum -2, hcGAS inh -2 and NPYLR7 agonist 70*.
`CC[n+]1c2ccccc2cc2ccccc21` gave hcGAS inh -3 and NPYLR7 agonist 10.
Cc1cc(-c2ccco2)nc2cc3c(cc12)OCO3 was read as hcGAS inh 1 and NPYLR7 agonist 0.
CNc1ccc(-c2ccc(OC)nc2)cn1 was read as hcGAS inh -17 and NPYLR7 agonist 2.
Screening Cc1oc(-c2cccc(NC(=O)CC(C)C)c2)nc1CNC(=O)Cc1cc(F)cc(F)c1 returned mcGAS lum -8, hcGAS inh -7 and NPYLR7 agonist 56*.
For CC(C)NCC(O)c1ccc(O)c(O)c1 (stereo not drawn) the results were mcGAS lum -4, hcGAS inh -1 and NPYLR7 agonist 15.
COCCCNCC1(c2ccnc(-c3cccc(NS(C)(=O)=O)c3)c2)CC1 was read as mcGAS lum -10, hcGAS inh -6 and NPYLR7 agonist 12.
`CCOc1cccc(/C=C(/C#N)c2nc(C)cs2)c1OC(F)F` gave hcGAS inh -16 and NPYLR7 agonist 8.
O=c1cc(-c2cc(O)c(O)c(O)c2)oc2cc(O)cc(O)c12 was read as hcGAS inh 22 and NPYLR7 agonist 22.
For CCOC(=O)c1c(-c2ccccc2)csc1N=Cc1nc(-c2ccco2)oc1O the results were mcGAS lum -8, hcGAS inh -8 and NPYLR7 agonist 141*.
`CCOc1cc(C=C2N=C(c3ccc(Cl)cc3)OC2=O)ccc1OCC(=O)N(C)C` gave mcGAS lum -8, hcGAS inh -8 and NPYLR7 agonist 18.
For CCNCCN1C(=O)C(C)SC1c1ccc(OC)cc1 (stereo not drawn) the results were mcGAS lum 0, hcGAS inh 1 and NPYLR7 agonist -2.
For COc1cc(OC)c(OC)cc1CO the results were mcGAS lum -9, hcGAS inh -5 and NPYLR7 agonist 4.
`CCn1c(C)cc(C(=O)N2CCN(S(=O)(=O)c3c(Cl)cccc3Cl)CC2)c1C` gave mcGAS lum -19, hcGAS inh -4 and NPYLR7 agonist 1.
`COc1ccc(C)cc1NC(=O)c1c(C)c(N2CCOCC2)c(C)n1Cc1cccc(F)c1` gave mcGAS lum -8, hcGAS inh -2 and NPYLR7 agonist 21.
C=CCOc1c(I)cc(/C=N\NC(=O)COc2nc(C)cc(COC)c2C#N)cc1I was read as mcGAS lum -1, hcGAS inh 3 and NPYLR7 agonist -2.
For CCN1CCc2c(sc(NC(=O)COc3ccccc3)c2-c2nc3ccccc3s2)C1 the results were mcGAS lum -1, hcGAS inh 2 and NPYLR7 agonist 53*.
Screening COc1cc2c(C(=O)O)c(C)n(-c3ccc(C)cc3C)c2c2ccccc12 returned mcGAS lum -3, hcGAS inh -5 and NPYLR7 agonist -5.
Screening COCc1ncc(CN2CCN(C(=O)c3ccc(OC)cc3)CC2)cn1 returned hcGAS inh -2 and NPYLR7 agonist 11.
Screening COc1cccc2c1C(=O)c1c(O)c3c(c(O)c1C2=O)C[C@@](O)(C(C)=O)C[C@@H]3OC1CC(N)C(O)C(C)O1 (stereo partly drawn) returned hcGAS inh 61* and NPYLR7 agonist -3.
Screening Cc1ccc(-c2nc3nc(N)n(C)c(=O)c3[nH]c2=O)cc1 returned mcGAS lum -8, hcGAS inh -6 and NPYLR7 agonist 136*.
CCc1ccccc1NC(=O)N1CCN(c2ccc3nnc(-c4ccco4)n3n2)CC1 was read as mcGAS lum -7, hcGAS inh 0 and NPYLR7 agonist 0.
O=c1[nH]cnc2c1C(c1cccc([N+](=O)[O-])c1)c1c(nc[nH]c1=O)O2 was read as mcGAS lum -7, hcGAS inh -8 and NPYLR7 agonist 0.
`COCCN(CC(=O)Nc1cc(-c2ccccc2)nn1-c1ccccc1)C(=O)c1cccc(Br)c1` gave mcGAS lum -5, hcGAS inh -10 and NPYLR7 agonist 19.
`O=[N+]([O-])c1ccc(Nc2ccc(F)cc2)c([N+](=O)[O-])c1` gave mcGAS lum -5, hcGAS inh -11 and NPYLR7 agonist 2.
For CCNC(=O)[C@@H]1C[C@H](NC(=O)Cn2cnc(C)c2C)CN1C1CCCC1 the results were mcGAS lum -5 and hcGAS inh -10.
Cn1ncc2c(N3CCCCC3)nc(N(CCO)Cc3ccccc3)nc21 was read as mcGAS lum -8, hcGAS inh -6 and NPYLR7 agonist 1.
For Cc1ccc(NC2C=CS(=O)(=O)C2)cc1C (stereo not drawn) the results were mcGAS lum -3, hcGAS inh -3 and NPYLR7 agonist 110*.
COc1cccc(-c2nc3ccc(Cl)cn3c2NCc2ccccc2)c1 was read as mcGAS lum -4, hcGAS inh -2 and NPYLR7 agonist -5.
Screening Cc1cccc(CC(=O)Oc2coc(CSc3nc(C)cc(C)n3)cc2=O)c1 returned mcGAS lum 26, hcGAS inh 2 and NPYLR7 agonist -15.
Screening C=CCNc1ccc2c3c(cccc13)C(=O)N(c1ccccc1)C2=O returned mcGAS lum -5, hcGAS inh -7 and NPYLR7 agonist 99*.
For Cc1ccccc1CNc1ncnc2c1ncn2C1OC(CO)C(O)C1O (stereo not drawn) the results were mcGAS lum -6, hcGAS inh -10 and NPYLR7 agonist 78*.
`COCc1cc(C)nc(OCC(=O)N/N=C\c2cc(Br)c(O)c(Br)c2)c1C#N` gave mcGAS lum 0, hcGAS inh 0 and NPYLR7 agonist 1.
Screening CCC1(O)CC(OC2CC(N(C)C)C(OC3CC(O)C(OC4CCC(=O)C(C)O4)C(C)O3)C(C)O2)c2c(cc3c(c2O)C(=O)c2c(O)cccc2C3=O)C1C(=O)OC (stereo not drawn) returned hcGAS inh 79* and NPYLR7 agonist -10.
`CCc1ccc(C(=O)N(CCOC)Cc2nc3ccccc3o2)cc1` gave mcGAS lum -7, hcGAS inh -4 and NPYLR7 agonist 0.
For O=C1Nc2ccccc2C1C=NN1CCOCC1 (stereo not drawn) the results were mcGAS lum -7, hcGAS inh -3 and NPYLR7 agonist 51*.
`O=C1C(=Cc2cccnc2)Sc2ccccc21` gave mcGAS lum 65*, hcGAS inh 0 and NPYLR7 agonist 12.
`C=CCOc1ccc(C=C2COc3ccccc3C2=O)cc1OC` gave mcGAS lum 46*, hcGAS inh -3 and NPYLR7 agonist 3.
For CC(=O)[C@@H]1SC(=N)C(C#N)[C@H]1c1cccs1 (stereo partly drawn) the results were mcGAS lum 2, hcGAS inh 7 and NPYLR7 agonist -5.
`CN1CCC2(CC1)CN(C(=O)CCCn1cncn1)CCCN2C` gave mcGAS lum -13, hcGAS inh -4 and NPYLR7 agonist 3.
Screening COc1cc(C=C2N=C(c3ccc4c(c3)OCO4)OC2=O)cc2c1OCCO2 returned hcGAS inh -4 and NPYLR7 agonist 97*.
N#CC1C(=N)SC(=N)C(C#N)C1c1cccc(Cl)c1 (stereo not drawn) was read as mcGAS lum 12, hcGAS inh -2 and NPYLR7 agonist 2.
For O=C(O)c1ccc(C2Nc3c(F)cc(F)cc3C3C=CCC32)cc1 (stereo not drawn) the results were hcGAS inh 6 and NPYLR7 agonist 18.
